Results on nine compounds are retold here after PubChem BioAssay (NCI).

The panel holds about 83,000 compounds, 20% with a hit somewhere; the sample as a whole holds those more often.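 Treatment: one concentration, 48 hours, 96-well format. Scoring: percent growth, with anything below 10 considered active.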 Unmarked numbers belong to inactive results. Activity calls are given as the source filed them.

Some test systems named below: SR leukemia; RPMI-8226 leukemia; OVCAR-8 ovarian; OVCAR-5 ovarian; OVCAR-4 ovarian; IGROV1 ovarian; OVCAR-3 ovarian; HS 578T breast; NCI/ADR-RES ovarian; T-47D breast; BT-549 breast; MDA-MB-435 melanoma; SW-620 colon; MCF7 breast; HCT-116 colon; HCC-2998 colon; KM12 colon; SK-OV-3 ovarian.
Experiment in all cases: NCI-60 one-dose screen, 48 h (100 = growth as untreated, 0 = no growth, -100 = all killed)
Holding throughout (conditions): 10 µM unless noted

As for `O=c1c2ccccc2nc(COc2ccccc2)n1NS(=O)(=O)c1ccc(Cl)cc1`, the growth in the experiment with SR leukemia was 57.6%; with RPMI-8226 leukemia it was 95.6%; in the experiment with OVCAR-8 ovarian, 92%; with OVCAR-5 ovarian, 91.2%; with OVCAR-4 ovarian it was 95.2%; in the experiment on IGROV1 ovarian it was 61.7%. Besides, the growth was 103% with OVCAR-3 ovarian; 75% with HS 578T breast; 73% in the experiment with NCI/ADR-RES ovarian; 74.8% with T-47D breast; 106% with BT-549 breast; 5.47% (active) with MDA-MB-435 melanoma. The growth was 64.1% with SW-620 colon; 41.9% in the experiment with MCF7 breast; 83.6% in the experiment on HCT-116 colon; 77.6% in the experiment on HCC-2998 colon; 55.2% in the experiment with KM12 colon.

Consider `Nc1nc(N)c2c(n1)NC(c1ccc(C(F)(F)F)cc1)CC(c1ccc(Nc3nc(NCCO)nc(N4CCOCC4)n3)cc1)=N2` (stereo unspecified), for which the growth with SR leukemia was 5.13% (active); with RPMI-8226 leukemia it was 28.9%; in the experiment on OVCAR-5 ovarian, 97.6%; with OVCAR-4 ovarian, 79.5%; with SK-OV-3 ovarian it was 99.7%; in the experiment on IGROV1 ovarian, 72.6%. Further, the growth was 61.2% with OVCAR-3 ovarian; 58.5% with HS 578T breast; 97.5% in the experiment with NCI/ADR-RES ovarian; 62.7% in the experiment on T-47D breast; 76.3% with BT-549 breast; 65.9% with MDA-MB-435 melanoma. The growth in the experiment on SW-620 colon is 56.7%; in the experiment on MCF7 breast, 33.7%; in the experiment on HCT-116 colon, 35.8%; with HCC-2998 colon, 86.4%; with KM12 colon, 51.2%.

For the compound `CCCCCc1ccc(S(=O)(=O)Nc2cccc(-c3csc(NC(=O)CN4CCN(C)CC4)n3)c2)cc1`, the growth with SR leukemia was -4.74% (active); in the experiment on RPMI-8226 leukemia, 5.62% (active); in the experiment with OVCAR-5 ovarian it was 105%; with OVCAR-4 ovarian, 81.4%; in the experiment with SK-OV-3 ovarian it was 90.6%; in the experiment on IGROV1 ovarian, 83.8%. Further, the growth with OVCAR-3 ovarian is 75.3%; in the experiment with HS 578T breast it was 82.1%; in the experiment on NCI/ADR-RES ovarian, 93.1%; in the experiment with T-47D breast, 67.2%; in the experiment on BT-549 breast, 93.4%; in the experiment on MDA-MB-435 melanoma it was 45.3%. Moreover, the growth in the experiment with SW-620 colon is 46.5%; in the experiment on MCF7 breast, 26.2%; in the experiment on HCT-116 colon, 16.9%; with HCC-2998 colon, 14.8%; in the experiment on KM12 colon it was 65.8%.

`COc1ccc(CCOc2cc3c(cc2OC)CCN(C(=O)NCc2cocn2)C3c2ccc(C)cc2C)cc1` (stereo unspecified): the growth in the experiment on SR leukemia is 5.38% (active); with RPMI-8226 leukemia, 7.04% (active); in the experiment with OVCAR-8 ovarian, 17.9%; with OVCAR-5 ovarian, 28.6%; in the experiment on OVCAR-4 ovarian, 51.5%; in the experiment on SK-OV-3 ovarian it was 38%. Besides, the growth in the experiment with IGROV1 ovarian was 12.9%; in the experiment on HS 578T breast it was -4.03% (active); with T-47D breast, 49%; with BT-549 breast it was -17% (active); in the experiment on MDA-MB-435 melanoma it was 8.73% (active); with SW-620 colon it was 23%. Also, the growth was 13.5% in the experiment with MCF7 breast, 6.95% (active) in the experiment on HCT-116 colon, 11.5% in the experiment on HCC-2998 colon and 11.4% with KM12 colon.

For the compound `O=C(CSc1nnc(-c2ccc(Cl)cc2)n1-c1ccccc1)Nc1cccc(Cl)c1`, the growth was 21.4% with SR leukemia; 34.5% in the experiment on RPMI-8226 leukemia; 71.7% with OVCAR-5 ovarian; -5.99% (active) in the experiment on OVCAR-4 ovarian; 126% with SK-OV-3 ovarian; 46.7% in the experiment on IGROV1 ovarian. The growth in the experiment with OVCAR-3 ovarian was 82%; with HS 578T breast it was 54.4%; in the experiment on NCI/ADR-RES ovarian it was 50.4%; in the experiment with T-47D breast, 48.2%; in the experiment on BT-549 breast it was 61.6%; in the experiment with MDA-MB-435 melanoma, 72.9%. For the same compound, the growth is 49.8% in the experiment with SW-620 colon; 65.1% with MCF7 breast; 12.8% with HCT-116 colon; 83.8% with HCC-2998 colon; 71.9% in the experiment with KM12 colon.

On to `CC(c1ccccc1)N1CSc2nc3ncncc3n2C1` (stereo unspecified), for which the growth was 88.2% in the experiment with SR leukemia; 26.4% in the experiment with RPMI-8226 leukemia; 39.7% with OVCAR-5 ovarian; 27.1% with OVCAR-4 ovarian; 24.8% with SK-OV-3 ovarian; 45.5% in the experiment on IGROV1 ovarian. Besides, the growth is 33.1% with OVCAR-3 ovarian; 64.2% in the experiment with HS 578T breast; 26.7% with NCI/ADR-RES ovarian; 34% with T-47D breast; 59% with BT-549 breast; 23.5% in the experiment with MDA-MB-435 melanoma. Besides, the growth is 41.1% in the experiment with SW-620 colon; 5.38% (active) in the experiment on MCF7 breast; 19.2% with HCT-116 colon; 23.8% in the experiment with HCC-2998 colon; 21.8% with KM12 colon.

Turning to `Cc1c(F)cc(C(N)=O)cc1NCC(=O)Nc1ccc([N+](=O)[O-])cc1`, the growth in the experiment on SR leukemia was 107%; in the experiment on RPMI-8226 leukemia it was 110%; in the experiment on OVCAR-5 ovarian, 89.5%; in the experiment on OVCAR-4 ovarian it was 67.8%; in the experiment with SK-OV-3 ovarian, 106%; in the experiment with IGROV1 ovarian, 80.1%. The growth in the experiment with OVCAR-3 ovarian was 96.7%; in the experiment on HS 578T breast, 88.4%; with NCI/ADR-RES ovarian, 96.6%; with T-47D breast, 102%; with BT-549 breast, 98%; in the experiment on MDA-MB-435 melanoma, 99.8%. The growth with SW-620 colon was 92.9%; in the experiment on MCF7 breast, 87.1%; in the experiment on HCT-116 colon, 99.9%; with HCC-2998 colon, 105%; with KM12 colon it was 98.6%.

Consider `Oc1cccc2ccc(-c3nnc(SCc4ccc(O)c5ncccc45)o3)nc12`, for which the growth was 26.1% in the experiment with SR leukemia; 2.55% (active) with RPMI-8226 leukemia; 40.9% in the experiment on OVCAR-5 ovarian; 20.5% in the experiment with OVCAR-4 ovarian; 12.3% in the experiment on SK-OV-3 ovarian; 13.4% in the experiment with IGROV1 ovarian. The growth in the experiment on OVCAR-3 ovarian was 2.66% (active); in the experiment on HS 578T breast, 8.45% (active); in the experiment on NCI/ADR-RES ovarian, 17.3%; with T-47D breast, 16%; in the experiment with BT-549 breast it was 15.9%; with MDA-MB-435 melanoma it was 12%. Moreover, the growth was 19.2% in the experiment with SW-620 colon; 4.96% (active) in the experiment on MCF7 breast; 5.66% (active) with HCT-116 colon; 27.6% in the experiment with HCC-2998 colon; 8.28% (active) in the experiment on KM12 colon.

As to `COc1ccccc1N1CCN(C2=CC(=O)C(C)=C(C)C2=O)CC1`, the growth in the experiment with SR leukemia was 119%; in the experiment on RPMI-8226 leukemia it was 101%; in the experiment with OVCAR-8 ovarian it was 100%; in the experiment with OVCAR-5 ovarian, 107%; in the experiment with OVCAR-4 ovarian it was 93.2%; in the experiment with SK-OV-3 ovarian, 109%. Moreover, the growth was 112% with IGROV1 ovarian; 103% with HS 578T breast; 91.1% in the experiment with T-47D breast; 104% in the experiment with BT-549 breast; 106% in the experiment on MDA-MB-435 melanoma; 105% with SW-620 colon. For the same compound, the growth was 83.5% in the experiment with MCF7 breast, 106% in the experiment on HCT-116 colon, 110% in the experiment on HCC-2998 colon and 105% in the experiment with KM12 colon.
